Source: PubChem BioAssay
The full list was thinned out, with hits kept by preference.
FECH block = inhibitors of human ferrochelatase; P22830; purified FECH, Ni-mesoporphyrin absorbance 550 nm; calls only at 10 µM (by protocol); actives 3.3% (n = 20,000);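 active = enzyme reaction rate more than 3 SD below the solvent-only control wells on the same plate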;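 note: lower slope than DMSO wells means FECH inhibition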
Target sequence (P22830 whole entry, looked up): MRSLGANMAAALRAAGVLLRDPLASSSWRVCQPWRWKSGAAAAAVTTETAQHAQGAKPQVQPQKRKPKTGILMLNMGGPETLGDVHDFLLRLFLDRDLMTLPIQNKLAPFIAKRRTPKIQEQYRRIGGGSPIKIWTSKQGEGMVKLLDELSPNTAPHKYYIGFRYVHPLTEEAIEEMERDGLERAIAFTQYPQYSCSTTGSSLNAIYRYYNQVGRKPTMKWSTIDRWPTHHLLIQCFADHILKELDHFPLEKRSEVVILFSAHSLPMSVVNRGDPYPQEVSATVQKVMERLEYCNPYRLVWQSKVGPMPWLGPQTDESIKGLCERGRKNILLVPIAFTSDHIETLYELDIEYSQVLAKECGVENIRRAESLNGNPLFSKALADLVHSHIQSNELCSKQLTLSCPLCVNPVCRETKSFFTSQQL
Calls only; – = inactive; + = active, no number.

SMILES	FECH block
CCOc1ccc(OCC(=O)Nc2cc(C)nn2-c2ncnc3c2cnn3-c2ccc(C)cc2C)cc1	–
CC(=O)c1ccc(N2CCN(S(=O)(=O)c3cc(C(=O)N4CCCCC4)cs3)CC2)cc1	–
Cc1ccc(-n2ncc3c(-n4nc(C)cc4NC(=O)c4ccc(OC(C)C)cc4)ncnc32)c(C)c1	–
COCCNS(=O)(=O)c1cc(C(=O)N2CCCC2)cs1	–
O=C(CN1CCCN(Cc2ccccc2Cl)S1(=O)=O)Nc1cccc(Br)c1	–
Cc1nc(N(C)C)ncc1C(=O)N1CCN(C)C2(CCN(C)CC2)C1	–
CC1(O)CCCN(c2nc(-c3cccnc3)nc3c2CCNCC3)C1 (configuration not stated)	–
COc1ccc(NC(=O)CN2CCCN(Cc3ccccc3)S2(=O)=O)c(OC)c1	–
Cc1ccc2[nH]c(CN(C)Cc3nc(-c4cccnc4)no3)nc2c1C	+
CC(C)(O)C#Cc1cccc(C(=O)N2CCc3nc[nH]c3C2)c1	–
CCC1CCC(C(=O)NCc2nc(CCc3ccccc3)n[nH]2)CC1 (configuration not stated)	–
Cc1cc(N(C)C)nc(N2CCN(S(=O)(=O)c3ccc(F)cc3)CC2)n1	+
COc1ccccc1NC(=O)CN1CCCN(Cc2ccc(Cl)cc2)S1(=O)=O	–
CCc1ccc2c(c1)-c1ccccc1S(=O)(=O)N2CC(=O)Nc1ccc(NC(C)=O)cc1	–
NS(=O)(=O)c1ccc(NC(=O)c2noc3c2CCCC3)cc1	–
CCOC(=O)c1ccccc1NC(=O)Cn1c(C(=O)OCC)cc2ccsc21	–
Cc1nc2nc[nH]n2c(=O)c1NC(=O)NCc1ccc(F)cc1	–
O=C1CC(=O)Nc2cc(S(=O)(=O)N3CCN(c4ccc(F)cc4)CC3)ccc2N1	+
CCc1ccc2c(c1)-c1ccccc1S(=O)(=O)N2CC(=O)NCCSC1CCCCC1	–
COc1ccc(CNc2nc3nc(CNc4cc(Cl)ccc4OC)cc(=O)n3[nH]2)cc1	–
Cc1cc(C)cc(Nc2nc(NCCC3=CCCCC3)nc3c2cnn3-c2ccccc2)c1	–
Cc1ccc(C(=O)Nc2nc3n(n2)C(c2ccccc2Cl)C=C(c2ccc(C)cc2)N3)cc1 (configuration not stated)	–
Cc1cc(C)n2nc(CN(c3cccc(Cl)c3)S(=O)(=O)c3ccccc3)nc2n1	–
O=C(NCc1ccccc1)C1CCN(c2ncnc3c2nc2n3CCCCC2)CC1	–
CC(C)c1cc(NCc2cccnc2Oc2ccc(F)cc2F)ncn1	–
SMILES	FECH block
O=C(c1ccncn1)N1CCCC2(C=Cc3ccccc3O2)CC1 (configuration not stated)	–
COc1ccc(N2C(=O)N(Cc3ccc(C(C)(C)C)cc3)c3ccccc3S2(=O)=O)cc1OC	–
CC(C)=CCN1CCCC(Cn2ccnc2C)C1 (configuration not stated)	–
CCCCOC(=O)c1ccc(NC(=O)CN2c3ccc(F)cc3-c3ccccc3S2(=O)=O)cc1	+
CCOC(=O)Cc1ccc(NC(=O)Nc2ccc(Sc3cc(CC)nc4nc(C)nn34)cc2)cc1	+
COc1ccc(OC)c(NC(=O)N2CCC(n3cnc4cccnc43)CC2)c1	–
Cc1ccc(CN2CCCN(CC(=O)NCc3ccccc3)S2(=O)=O)cc1	+
Cc1ccc(CN2CCN(Cc3c(CO)cnc(C)c3O)CC2=O)cc1	–
CC1c2cccn2CCN1C(=O)c1ccc(C#CC(C)(C)O)o1 (configuration not stated)	–
CCc1ccc(C2=C(C)C(=O)N(CC(=O)Nc3cc(C)ccc3OC)S2(=O)=O)cc1	–
COc1ccc(Cl)cc1C(=O)Nc1ccc(Nc2nc(C)cc(Nc3ccc(C)cc3)n2)cc1	–
CC(C)n1cnc2nc(CSc3ccccc3NC(=O)COc3ccccc3F)cc(=O)n21	+
Cc1cccc(-c2ncc(CN3CCN(c4nc(C)ncc4C)CC3)cn2)c1	–
CCNC(=O)C1CCN(Cc2nc(-c3cccc(Cl)c3)oc2C)C1 (configuration not stated)	–
COc1cccc(N2CCN(C(=O)c3nc4ccccc4n(C)c3=O)CC2)c1	+
Cc1ccc(CNC(=O)CN2CCCN(Cc3cccc(C)c3)S2(=O)=O)cc1	–
Cc1cc(C)cc(NC(=O)CN2CCN(Cc3ccc(F)cc3Cl)S2(=O)=O)c1	–
Cc1ccc(CNC(=O)CN2CCN(Cc3ccc(F)cc3Cl)S2(=O)=O)cc1	–
Cc1cccc(CN(C)Cc2cn[nH]c2-c2ccc(F)cc2)c1O	–
CCc1ccc2c(c1)-c1ccccc1S(=O)(=O)N2CC(=O)Nc1cc(C)ccc1C	+
Cc1ccc(S(=O)(=O)NCCn2c(C(F)(F)F)nc3cccnc32)c(C)c1	+
COc1ccc(Nc2nc(N3CCC(Cc4ccccc4)CC3)nc3c2cnn3-c2ccccc2)cc1	–
C=CCNC(=O)CN1c2ccc(Br)cc2-c2ccccc2S1(=O)=O	+
Cc1ccc(-c2cc(C(=O)Nc3ccc(S(N)(=O)=O)cc3)no2)cc1	–
O=C(Nc1nc2n(n1)C(c1ccc(Cl)cc1)C=C(c1ccc(Cl)cc1)N2)c1cccnc1 (configuration not stated)	+
SMILES	FECH block
O=c1cc(CNc2ccc(Cl)cc2)nc2nc(NCc3ccc(F)cc3)[nH]n12	–
CCCCOc1ccc(C(=O)Nc2cc(C)nn2-c2ncnc3c2cnn3-c2cccc(C)c2C)cc1	–
CCOc1ccc(-c2cc(C(=O)NCc3ccc(S(N)(=O)=O)cc3)no2)cc1	+
CC(C)CC(=O)Nc1nc2n(n1)C(c1ccccc1Cl)C=C(c1ccc(Cl)cc1)N2 (configuration not stated)	–
Nc1ccc(S(=O)(=O)N2CCN(c3ccc(F)cc3)CC2)cc1S(N)(=O)=O	+
Cc1ccc(NC(=O)C2CCN(c3ncnc4c3nc3n4CCCCC3)CC2)cc1C	–
Cc1cccc(-n2c(CN3CCN(S(=O)(=O)c4cccs4)CC3)nc3cccnc32)c1	–
Cc1ccsc1CCNC(=O)C1CCCN1c1nnc(N2CCCC2=O)s1 (configuration not stated)	–
O=C(CCNC(=O)c1cc(C2CC2)[nH]n1)Nc1nccs1	–
Cc1cccc(S(=O)(=O)N2CCN(c3nc(C)cc(Nc4ccccc4)n3)CC2)c1	–
Cc1ccccc1-c1nc2nc(CNC(C)C)cc(=O)n2[nH]1	–
Cc1cccc(OCC(=O)Nc2cc(C)nn2-c2ncnc3c2cnn3-c2cccc(C)c2C)c1	–
Cc1ccc(-c2nc3cccnc3n2CCNS(=O)(=O)c2ccc(Cl)cc2)cc1	–
c1ccc(-n2ncc3c(Nc4ccc5c(c4)OCO5)nc(N4CCCCC4)nc32)cc1	–
CCc1ccc(Nc2cc(C)nc3nc(-c4cccnc4)nn23)cc1	–
CN(C1CCS(=O)(=O)C1)S(=O)(=O)c1ccc(N2C(=O)CCS2(=O)=O)cc1 (configuration not stated)	–
Cc1ccc(C2=CC(c3c(F)cccc3Cl)n3nc(NC(=O)c4ccc(Cl)cc4)nc3N2)cc1 (configuration not stated)	–
O=C(CN1CCCN(Cc2ccccc2Cl)S1(=O)=O)Nc1cc(F)ccc1F	–
CCN(CC)c1nccc(-c2cc(C(=O)O)ccn2)n1	–
CCCc1c(C)nc2ncnn2c1Sc1ccc(NC(=O)c2cccc(OC)c2)cc1	–
COc1ccccc1CNc1ncnc2oc3c(c12)CCCC3	–
c1ccc(Cc2nc(C3CCOC3)n[nH]2)cc1 (configuration not stated)	–
COc1cc(NC(=O)N2CCC(n3cnc4cccnc43)CC2)cc(OC)c1	–
